Results from PubChem BioAssay AID488789 (Broad Institute, 2010).
Potency and affinity values are given separately. Results filed as inconclusive are left out.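 The calls were made as follows: active = samples whose fitted half-maximal inhibition concentration is no more than ten times the top valid dose tested; inconclusive = flat response between -70 and -30, or invalid curve fit; inactive = flat within 30 of zero, potency above limit, or signal rising.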

Biological target: Trypsin (Sus scrofa) (UniProt P00761)
Experiment: trypsin protease activity blockade – biochemical, quenched peptide fluorescence, cherry-pick, selectivity assay for Rce1 protease inhibitor project, dose response (AID 488789);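 also: more negative means stronger trypsin inhibition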
Details: porcine trypsin, quenched peptide cleavage fluorescence; series mostly up to 10 µM; activity change, negative = inhibition: at the top concentration

Sequence of Trypsin (Sus scrofa) (P00761 whole entry, looked up): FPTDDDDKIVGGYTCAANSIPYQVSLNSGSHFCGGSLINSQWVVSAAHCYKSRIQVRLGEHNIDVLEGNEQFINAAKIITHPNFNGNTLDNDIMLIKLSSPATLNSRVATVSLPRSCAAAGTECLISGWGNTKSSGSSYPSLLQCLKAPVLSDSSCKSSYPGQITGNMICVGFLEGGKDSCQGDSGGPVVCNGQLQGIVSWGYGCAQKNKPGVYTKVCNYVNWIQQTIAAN

Activity change, negative = inhibition, inactive:
NC(=O)[C@@H]1CC2(CC(c3cccc(NC(=O)CC(c4ccccc4)c4ccccc4)c3)=NO2)CN1C(=O)c1ccc(Cl)cc1 (stereo partly drawn) 9%
N/C(Cc1ccc([N+](=O)[O-])cc1)=N\OC(=O)c1ccc2ccccc2c1 17.9%
CCO[C@@H]1OC(C(=O)N2CCN(Cc3ccccc3)CC2)=C[C@H](c2ccccc2)[C@H]1CCCO 12.4%
Cc1ccc(C(=O)N/C(=C/c2ccco2)C(=O)Nc2cccc(C(=O)O)c2)cc1 5.53%
O=C(C1=C[C@@H](C2CC2)C[C@@H](OCc2ccc(CO)cc2)O1)N1CCN(Cc2ccccc2)CC1 7.29%
CN1CCN(C(=S)NC(=O)c2ccccc2Cl)CC1 2.37%
COc1ccc(CCN(C)C(=O)c2ccc(S(=O)(=O)Nc3ccccc3C)cc2)cc1OC 9.33%
COC(C/C=C\C(=O)[C@H](C)OCc1ccccc1)OC 18.9%
N#CC(C#N)=C1NC(N)=C(C#N)C(c2ccccc2)=C1C#N -9.18%
C/C(Cl)=C\Cn1c(O)c(N=NC(N)=S)c2cc(Br)ccc21 4.97%
CCN(CC)CCN(C(=O)c1ccc2ccccc2c1)c1nc2ccc(F)cc2s1 -0.0599%
Cc1ccc(-c2cc3cccc[n+]3cc2-c2ccc(C)cc2)cc1 16.4%
COc1cc2c(cc1OC)C(C)=NC1(CCCCC1)C2 -10.1%
Oc1c(N=NC(=S)Nc2ccccc2F)c2ccccc2n1Cc1ccccc1F 2.08%
COc1ccc(C2/C=C\CN(C(=O)c3ccc(C)cc3)[C@H](Cc3ccccc3)C(=O)N2Cc2ccc(F)cc2)cc1 (stereo partly drawn) 6.08%
COC(=O)C(Cc1ccccc1)OS(N)(=O)=O (stereo not drawn) 18.6%
Cc1nn(CCC(=O)O)c2nc(-c3cccnc3)cc(C(F)(F)F)c12 9.33%
Cc1cc(C(=O)N[C@H](c2ccccc2)[C@@]2(C)C[C@@H]2[C@@H](C)C(=O)Nc2ccc3ccccc3c2)n(C)n1 15.2%
O=S(=O)(c1ccc(-c2csc(Nc3ccc(F)cc3)n2)cc1)N1CCCC1 -4.3%
O=C(N/N=C/C1CC=CCC1)c1ccc(O)cc1O (stereo not drawn) 7.39%
O=C(C1CCC(=O)N(C2CC2)C1)N1CCN(c2ccccc2Cl)CC1 (stereo not drawn) 2.53%
CC(C)C(NC(=O)c1ccco1)C(=O)NCC(c1ccco1)N1CCCCC1 (stereo not drawn) 7.33%
CN(C)CCN(C(=O)c1ccc2ccccc2c1)c1nc2ccc(Br)cc2s1 6.49%
CCC(C)(C)c1ccc(OCCCC[n+]2cccc(C)c2C)c(C(C)(C)CC)c1 -5.25%
Cc1cc(NS(=O)(=O)c2ccccc2)c([N+](=O)[O-])cc1C -5.69%
O=C(Nc1sc2c(c1C(=O)c1ccc(Cl)cc1)CCCC2)c1cccnc1 13.8%
Cc1cc(C)n(-c2nc3ccccc3c(=O)n2OCC(=O)N(C)C)n1 -8.54%
CC1(C)CC2CC(C)(CN2S(=O)(=O)c2ccc(N)cc2)C1 (stereo not drawn) -1.27%
Cc1cccc(NC(=O)C2(c3ccc([N+](=O)[O-])cc3)CCCC2)c1 6.69%
CCCCN(CC)CCNC(=O)c1cc2c(-c3ccc(Cl)cc3)nn(C)c2s1 66.6%
COc1cc(OC)cc(-c2ncc3ccccn23)c1 -4.15%
Cc1ccc2nc(N(CCN(C)C)C(=O)c3ccc4ccccc4c3)sc2c1 6.43%
O=C(Nc1ccc(S(=O)(=O)Nc2ccccc2)cc1)C1COc2ccccc2O1 (stereo not drawn) 0.348%
O=C1C(=O)N(C/C=C/c2ccccc2)c2ccccc21 12%
Cc1ccc(SCc2c(C(=O)N/N=C/c3ccccc3)nnn2-c2nonc2N)cc1 1.99%
CCC(=O)Nc1cccc(NC(=S)NC(=O)c2cccs2)c1 7.96%
Nc1nonc1-n1nnc(C(=O)N/N=C/c2cccc(Cl)c2)c1CSc1ccc(Cl)cc1 7.37%
CN(C)C(=O)COc1ccc2ccc(=O)oc2c1 -6.92%
